# From PubChem BioAssay
# For some assays here: Measured potencies and affinities stand elsewhere. Active and inactive are the calls of the source. Rule as the data show it, unless noted: active = inhibition above about 80%; inactive = the rest.
# Columns and labels:
# [1] = rescue of polyQ-huntingtin neuronal dysfunction in worms, whole organism, C. elegans mechanosensory neurons, N-terminal huntingtin (AID 1599); details: touch response, stronger effect = higher value
# [2] = inhibitors of mitochondrial cytochrome c release, biochemical, purified mitochondria (AID 1603); details: stronger effect = lower value;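 also: mouse liver mitochondria challenged with calcium chloride; signal normalized to the plate average as 100%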
# [3] = inhibitors of polyQ protein aggregation (AID 1604); details: polyglutamine-induced protein aggregation inhibition assay; stronger effect = higher value; tested at 2.5 µM
# [4] = enhancers of glutamate uptake in motor neurons, MN-1 cell line (AID 1612); details: MN-1 motor neuron cells, stronger effect = higher value;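 also: tested at 1 µM final; 0% = mean of DMSO vehicle wells on each plate; positive means more glutamate uptake than control and negative means less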
# [5] = reducers of polyQ inclusions in PC12 cells, cell-based, NGF-treated PC12, GFPQ80 (AID 1614); details: PC12 NGF-treated GFP-polyQ80 inclusion reduction;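 also: lower means fewer inclusions and 0 means no inclusions at all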
# [6] = suppressors of polyglutamine aggregation in yeast, 75Q-TubH (AID 1616); details: S. cerevisiae 75Q-TubH polyglutamine aggregation suppression; stronger effect = higher value
# [7] = molecular target: Mitogen-activated protein kinase 7 (Homo sapiens) (UniProt Q13164); assay: ERK5 transactivation activators in reporter cells, primary screen, cell-based, HTS (AID 1508626;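 active = luciferase signal above three times the same-plate solvent-only control wells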;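 also: luciferase driven by Gal4-ERK5 fusion binding five Gal4 sites before minimal TATA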); details: HeLa Gal4-ERK5 transactivation, 18 h, at 5 µM, stronger effect = higher value
# [8] = LFS_MB_P medulloblastoma growth inhibition, cell-based, chromothripsis tumors, cisplatin or BGB combos (AID 1671449); details: LFS_MB_P medulloblastoma cells;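 also: cells exposed for 96 hours; 0% = vehicle DMSO and 100% = killing by high DMSO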
# [9] = HDN33 neuroblastoma growth inhibition, cell-based, chromothripsis tumors, cisplatin or BGB combos (AID 1671450); details: HDN33 neuroblastoma cells, stronger effect = higher value;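 also: cells exposed to compound for four days; 0% = vehicle DMSO and 100% = cell killing by high DMSO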
# [10] = LFS_MB_1R medulloblastoma cell growth inhibition, synergistic combos for chromothripsis tumors, cisplatin or BGB combos (AID 1671452); details: LFS_MB_1R medulloblastoma cells, stronger effect = higher value;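 also: cells exposed for 96 hours before readout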
# [11] = HTB85 osteosarcoma cell growth inhibition, synergistic combos for chromothripsis tumors, BGB or cisplatin IC20 combos (AID 1671453); details: HTB85 osteosarcoma cells, drug combinations, stronger effect = higher value;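 also: cells exposed for 96 hours before readout; 0% = vehicle DMSO and 100% = high DMSO killing control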
# [12] = CRL2098 osteosarcoma cell growth inhibition, synergistic combos for chromothripsis tumors, BGB or cisplatin IC20 combos (AID 1671454); details: CRL2098 osteosarcoma cells, drug combinations, stronger effect = higher value;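 also: cells exposed for 96 h before readout; 0% = vehicle DMSO and 100% = killing by high DMSO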
# [13] = HD-MB03 medulloblastoma cell growth inhibition, synergistic combos for chromothripsis tumors, BGB or cisplatin IC20 combos (AID 1671455; in the data active = inhibition above about 83%;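 also: 0% = vehicle DMSO and 100% = high DMSO as cytotoxic control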); details: HD-MB03 medulloblastoma cells, stronger effect = higher value
# [14] = MDA-MB-436 breast carcinoma cell growth inhibition, synergistic combos for chromothripsis tumors, BGB or cisplatin combos (AID 1671458; call rule not given here;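 also: cells exposed for 96 hours; 0% = vehicle DMSO and 100% = killing by high DMSO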); details: MDA-MB-436 breast carcinoma growth inhibition, drug combinations, stronger effect = higher value
# [15] = growth inhibition of BT084 medulloblastoma cells, cell-based, ICGC_MB145, cisplatin and BGB IC40 combos (AID 1671461); details: drug combinations, stronger effect = higher value;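 also: cells exposed to drugs for 96 hours; 0% = vehicle DMSO and 100% = high DMSO full killing control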
# [16] = growth inhibition of RCMB18 medulloblastoma cells, cell-based, cisplatin and BGB IC40 combos (AID 1671462); details: stronger effect = higher value;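 also: cells exposed to compound for four days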
# [17] = growth inhibition of CRL1545 osteosarcoma cells, cell-based, cisplatin and BGB IC20 combos (AID 1671464); details: stronger effect = higher value;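 also: cells exposed to compound for 96 hours before readout; 0% = vehicle DMSO and 100% = high DMSO killing control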
# [18] = measured here: combination with BGB IC40, at 0.05 µM
# [19] = measured here: with BGB IC20 combination, at 0.5 µM
# [20] = measured here: with cisplatin IC20 combination, at 0.5 µM
# [21] = measured here: combination with cisplatin, at 0.5 µM
# Chain of Mitogen-activated protein kinase 7 (Homo sapiens) (Q13164 whole entry, looked up, the tested form may be a part): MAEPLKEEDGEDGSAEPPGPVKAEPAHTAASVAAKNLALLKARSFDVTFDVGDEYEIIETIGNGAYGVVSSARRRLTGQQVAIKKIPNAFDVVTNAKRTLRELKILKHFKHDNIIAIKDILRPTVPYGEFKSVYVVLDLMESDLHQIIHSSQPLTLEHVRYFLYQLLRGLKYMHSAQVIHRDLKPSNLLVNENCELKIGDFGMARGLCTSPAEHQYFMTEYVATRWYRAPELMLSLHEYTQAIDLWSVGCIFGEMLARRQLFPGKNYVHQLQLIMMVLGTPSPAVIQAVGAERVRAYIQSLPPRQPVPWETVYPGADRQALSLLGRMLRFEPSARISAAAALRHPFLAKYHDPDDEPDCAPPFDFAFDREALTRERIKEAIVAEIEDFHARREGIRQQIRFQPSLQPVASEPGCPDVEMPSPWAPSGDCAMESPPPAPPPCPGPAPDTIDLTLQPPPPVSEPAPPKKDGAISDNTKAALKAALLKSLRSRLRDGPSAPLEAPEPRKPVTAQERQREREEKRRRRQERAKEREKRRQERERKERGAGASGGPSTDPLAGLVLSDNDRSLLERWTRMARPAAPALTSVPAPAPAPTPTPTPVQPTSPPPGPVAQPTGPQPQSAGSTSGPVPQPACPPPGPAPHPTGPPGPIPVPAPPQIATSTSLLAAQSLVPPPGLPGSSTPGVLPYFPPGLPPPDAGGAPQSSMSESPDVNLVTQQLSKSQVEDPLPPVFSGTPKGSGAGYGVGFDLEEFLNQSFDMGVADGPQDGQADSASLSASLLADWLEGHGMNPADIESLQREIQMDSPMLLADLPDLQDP
smiles,measurement,setting,value
COC(=O)C(N)CS (configuration not stated),rescue above control,[1],-5.25
same,cytochrome c release ratio,[2],1.33
same,inhibition of aggregation,[3],74.2%
same,glutamate uptake change,[4],10.6%
same,inclusion score,[5],2
same,aggregation suppression score,[6],1.19
CC(C)Oc1ccc2c(=O)cc(-c3ccccc3)oc2c1,rescue above control,[1],6.51
same,cytochrome c release ratio,[2],0.9
same,inhibition of aggregation,[3],12.7%
same,glutamate uptake change,[4],-13.2%
same,inclusion score,[5],2
same,aggregation suppression score,[6],0.599
COC1=CC(C)[C@@H]2C[C@H]3OC(=O)C[C@H]4C(C)=C(OC)C(=O)C([C@@]34C)[C@@]2(C)C1=O (some centres not stated),rescue above control,[1],-7.37
same,cytochrome c release ratio,[2],0.85
same,inhibition of aggregation,[3],-1.96%
same,glutamate uptake change,[4],12.8%
same,inclusion score,[5],2
same,aggregation suppression score,[6],1.57
CC(=O)Oc1ccc2c(c1)CCC1C2CC[C@@]2(C)C1CC[C@@H]2OC(C)=O (some centres not stated),rescue above control,[1],6.23
same,cytochrome c release ratio,[2],1
same,inhibition of aggregation,[3],65.2%
same,glutamate uptake change,[4],-3%
same,aggregation suppression score,[6],0.34
CC1CCC2(OC1)OC1CC3C4CC[C@H]5C[C@@H](O)CC[C@]5(C)C4CC(=O)[C@]3(C)C1C2C (some centres not stated),rescue above control,[1],-2.31
same,cytochrome c release ratio,[2],1.08
same,inhibition of aggregation,[3],27.8%
same,glutamate uptake change,[4],2.67%
same,inclusion score,[5],2
same,aggregation suppression score,[6],1.27
CC1=C2C(=CO[C@H](C)[C@H]2C)C(=O)C(C(=O)O)=C1O,cytochrome c release ratio,[2],0.99
same,inhibition of aggregation,[3],68.3%
same,glutamate uptake change,[4],33.3%
same,inclusion score,[5],2
same,aggregation suppression score,[6],0.187
same,luciferase signal,[7],52 AU (inactive)
Nc1ccn(C2O[C@H](CO)[C@@H](O)[C@H]2O)c(=O)n1 (some centres not stated),rescue above control,[1],-6.6
same,cytochrome c release ratio,[2],1.18
same,inhibition of aggregation,[3],63.9%
same,glutamate uptake change,[4],6.93%
same,inclusion score,[5],2
same,aggregation suppression score,[6],1.06
CC(=O)O[C@@H]1CC2C(C)(C)C(=O)C=C[C@]2(C)C2CC[C@@]3(C)[C@H](c4ccoc4)OC(=O)[C@H]4O[C@]43[C@@]21C (some centres not stated),rescue above control,[1],-3.01
same,cytochrome c release ratio,[2],1.1
same,inhibition of aggregation,[3],36%
same,glutamate uptake change,[4],-11.6%
same,inclusion score,[5],2
same,aggregation suppression score,[6],0.57
C[N+]1(C)C2CC(OC(=O)[C@@H](CO)c3ccccc3)CC1C1OC12 (some centres not stated),rescue above control,[1],-0.68
same,cytochrome c release ratio,[2],0.94
same,inhibition of aggregation,[3],47.9%
same,glutamate uptake change,[4],-7.1%
same,inclusion score,[5],2
same,aggregation suppression score,[6],1.44
CC(=O)OCC(=O)[C@@]1(O)[C@H](C)CC2C3CCC4=CC(=O)C=C[C@]4(C)[C@@]3(F)[C@@H](O)C[C@@]21C (some centres not stated),rescue above control,[1],1.81
same,cytochrome c release ratio,[2],1.17
same,inhibition of aggregation,[3],69.4%
same,glutamate uptake change,[4],20.3%
same,inclusion score,[5],2
same,aggregation suppression score,[6],1.32
O=c1cc(-c2cccc3c2Sc2ccccc2S3)oc(N2CCOCC2)c1,inhibition,"[8]; at 0.5 µM, stronger effect = higher value",81.3% (active)
same,inhibition,"[8]; measured here: combination with BGB IC20, at 0.005 µM",-22.8%
same,inhibition,"[8]; measured here: combination with BGB IC40, at 0.005 µM",-15.3%
same,inhibition,[8]; [18],-27.2%
same,inhibition,"[8]; measured here: combination with cisplatin, at 0.5 µM, stronger effect = higher value",108%
same,inhibition,"[8]; measured here: combination with cisplatin, at 5 µM, stronger effect = higher value",-58.3%
same,inhibition,"[9]; BGB combo, at 5 µM",-23.9%
same,inhibition,[9]; at 0.5 µM,-20.7% (inactive)
same,inhibition,"[9]; cisplatin combo, at 5 µM",-6.5%
same,inhibition,[9]; [19],-21.1%
same,inhibition,[9]; [20],-8.71%
same,inhibition,"[9]; single agent, at 5 µM",-26.1%
same,inhibition,[10]; at 0.5 µM,-10.6% (inactive)
same,inhibition,[10]; [18],-24.7%
same,inhibition,[10]; [21],9.6%
same,inhibition,"[10]; measured here: combination with cisplatin, at 5 µM",-31.9%
same,inhibition,[11]; at 0.5 µM,-13.7% (inactive)
same,inhibition,"[11]; measured here: with BGB IC20, at 0.5 µM",-13.9%
same,inhibition,"[11]; measured here: with BGB IC20, at 5 µM",-31%
same,inhibition,"[11]; measured here: with cisplatin IC20, at 0.5 µM",-8.83%
same,inhibition,"[11]; measured here: with cisplatin IC20, at 5 µM",-19.5%
same,inhibition,"[11]; single agent, at 5 µM",-17.7%
same,inhibition,[12]; at 0.5 µM,-29.5% (inactive)
same,inhibition,"[12]; measured here: combination with BGB at IC20, at 0.5 µM",-49.7%
same,inhibition,"[12]; measured here: combination with cisplatin at IC20, at 0.5 µM",-36.1%
same,inhibition,[13]; at 0.5 µM,-12.6% (inactive)
same,inhibition,"[13]; measured here: combo with BGB at IC20, at 0.5 µM",-13%
same,inhibition,"[13]; measured here: combo with cisplatin at IC20, at 0.5 µM",-6.59%
same,inhibition,[14]; at 0.5 µM,-26.6% (inactive)
same,inhibition,"[14]; measured here: BGB combination, at 0.5 µM",-22.1%
same,inhibition,"[14]; measured here: BGB combination, at 5 µM",-25.2%
same,inhibition,"[14]; measured here: cisplatin combination, at 0.5 µM",-36.1%
same,inhibition,"[14]; measured here: cisplatin combination, at 5 µM",-24.3%
same,inhibition,[15]; at 0.5 µM,-24.9% (inactive)
same,inhibition,"[15]; cisplatin combination, at 0.5 µM",-8.73%
same,inhibition,"[15]; cisplatin combination, at 5 µM",-21.4%
same,inhibition,"[15]; measured here: BGB IC40 combination 0.05 uM, at 0.05 µM",-12.1%
same,inhibition,"[15]; single agent, at 5 µM",-39.1%
same,inhibition,[16]; at 0.5 µM,-11.1% (inactive)
same,inhibition,"[16]; cisplatin combo, at 5 µM",5.15%
same,inhibition,"[16]; measured here: BGB IC40 combination, at 0.05 µM",-26.8%
same,inhibition,[16]; [21],-2.95%
same,inhibition,"[16]; single agent, at 5 µM",-8.05%
same,inhibition,[17]; at 0.5 µM,-32.7% (inactive)
same,inhibition,[17]; [19],-8.28%
same,inhibition,[17]; [20],-48.2%
same,inhibition,"[17]; single agent, at 0.05 µM",-20.3%
same,inhibition,"[17]; single agent, at 5 µM",-31.2%
